# From PubChem BioAssay (NCATS)
# Records with an inconclusive call do not appear. Entries that show only a call come without a potency. Calls of active or inactive are those of the source. Calls come from the whole dose curve; as a rule, active = well fitted inhibition curve with a large enough effect; inconclusive = small, poorly fitted or top-dose-only effect; inactive = no such curve, though single readings can be large or run the other way.
# Test: Counterscreen qHTS for small molecule stabilizers of the endoplasmic reticulum resident proteome: GLuc-NoTag assay (AID 1508627)
# Conditions: Gaussia luciferase NoTag secretion counterscreen, luminescence, thapsigargin 100 nM for final 4 h; series mostly up to 76.4 µM
# Description: Assay Provider: Brandon K. Harvey Ph.D.
# National Institute on Drug Abuse, National Institutes of Health, Baltimore, MD
# Endoplasmic reticulum (ER) dysregulation is associated with human pathologies including neurodegenerative, cardiovascular, muscular, and diabetic conditions. Maintenance of ER calcium is critical for functions of the ER and its depletion can lead to loss of ER resident proteins, in a process termed exodosis. Therapeutic compounds capable of attenuating the redistribution of ER proteins under pathological conditions may slow or stop disease progression. To identify such compounds, we performed a quantitative high-throughput screen (qHTS) using the SERCaMP assay, which monitors secretion of ER resident proteins triggered by calcium depletion.
# SERCaMP was initially developed as a reporter of ER calcium homeostasis using a Gaussia luciferase with a modified signal peptide and carboxy-terminus (GLuc-SERCaMP), modifications that confer secretion of the reporter in response to ER calcium depletion (Henderson et al., 2014). The assay was used to screen 9,501 compounds, including a collection of drugs approved by the FDA (US), EMA (EU), NHI (Japan), and HC (Canada) regulatory agencies (Huang et al., 2011). Since the SERCaMP reporter reflects the exodosis phenomenon (Trychta et al., 2018a), compounds identified in the screen have the potential to prevent exodosis by different mechanisms such as stabilizing ER calcium or augmenting ERS retrieval.
# 1. Henderson, M.J., Wires, E.S., Trychta, K.A., Richie, C.T., and Harvey, B.K. (2014). SERCaMP: a carboxy-terminal protein modification that enables monitoring of ER calcium homeostasis. Mol Biol Cell 25, 2828-2839.
# 2. Huang, R., Southall, N., Wang, Y., Yasgar, A., Shinn, P., Jadhav, A., Nguyen, D.T., and Austin, C.P. (2011). The NCGC pharmaceutical collection: a comprehensive resource of clinically approved drugs enabling repurposing and chemical genomics. Sci Transl Med 3, 80ps16.
# 3. Trychta, K.A., Back, S., Henderson, M.J., and Harvey, B.K. (2018a). KDEL Receptors Are Differentially Regulated to Maintain the ER Proteome under Calcium Deficiency. Cell Rep 25, 1829-1840 e1826.
# SEQUENCE No. (1, 2, 3, etc.); […] (e.g., Cells, Incubation, Reagent, etc.); VALUE and DESCRIPTION.
# 1; Reagent; 5 uL; 1000 SH-SY5Y cells per wells
# 3; Compound; 23 nL; Control inhibitor / compound library
# 5; Reagent; 100 nM; Thapsigargin
# 7; Reagent; 1 uL; 0.5x coelenterazine
# 8; Detection; Luminescence; ViewLux imaging system
# NOTES (numbers refer to sequence above)
# 1; SH-SY5Y human neuroblastoma cells stably expressing the constitutively secreted GLuc (SH-SY5Y-GLuc-NoTag) cells were seeded in 1,536 well white tissue culture treated plates (Corning, Cat# 7464) in DMEM-high glucose-sodium pyruvate (ThermoFisher Scientific, Cat #10569) supplemented with 10% bovine growth serum (Hyclone), 10 U/ml penicillin (Gibco), 10 ug/ml streptomycin (Gibco), and 20 mM HEPES.
# 2; Assay plates were incubated for 5 hour at 37C in a humidified incubator containing 5% CO2.
# 4; Cells were then incubated for 19 hours at 37C, 5% CO2.
# 5; Thapsigargin was added at 100 nM to deplete ER calcium stores.
# 6; Cells were incubated for 4 hour (37 °C, 5% CO2)
# 7; Gaussia luciferase in the medium was measured by adding 1 ul of 0.5x coelenterazine (final concentration 0.07x) prepared in Gaussia Luciferase Glow Assay Buffer (Pierce), without addition of the Cell Lysis Buffer Reagent.
# 8; Luminescence was measured using a ViewLux CCD imaging system (Perkin Elmer) equipped with clear filters. […] The same controls were also used for the calculation of the Z' factor, a measure of assay quality control, as previously described (Zhang et al., 1999). For the initial validation of activity in the SERCaMP assays, hits from the primary screen were assayed again at 11-concentrations (1.3 nM - 76.6 uM). SH-SY5Y-GLuc-SERCaMP cells were assayed for ER Ca2+ depletion as outlined above.
# 1. Zhang, J.H., Chung, T.D., and Oldenburg, K.R. (1999). […]
# Potency is the fitted concentration of half-maximal effect.
row,Structure (SMILES),Potency
1,N#C/C(=C\c1ccc(O)c(O)c1)C(=O)c1ccc(O)c(O)c1,inactive
2,CC1CN(S(=O)(=O)c2cccc3cnccc23)CCN1 (configuration not stated),inactive
3,COc1cc(NC(C)CCCN)c2ncccc2c1 (configuration not stated),44.7 µM (active)
4,N=C1N=C(N)c2cc3ccccc3cc21,89.1 µM (active)
5,O=C1CN(/N=C/c2ccc(-c3ccc([N+](=O)[O-])cc3)o2)C(=O)N1,inactive
6,NC(=S)c1ccc[n+]([C@@H]2O[C@@H](COP(=O)([O-])OP(=O)(O)OC[C@H]3O[C@@H](n4cnc5c(N)ncnc54)[C@H](OP(=O)(O)O)[C@@H]3O)C(O)C2O)c1 (some centres not stated),inactive
7,C=C[C@H]1CN2CC[C@@H]1C[C@@H]2[C@@H](O)c1ccnc2ccc(OC)cc12,3.98 µM (active)
8,N#C/C(=C\c1c[nH]c2ccccc12)C(=O)c1ccc(O)c(O)c1,inactive
9,O=C(Nc1ccccc1)c1cc([N+](=O)[O-])ccc1Cl,inactive
10,CCCN(CC1CC1)c1nc(C)nc(Nc2c(Cl)cc(Cl)cc2Cl)c1Cl,inactive
11,NCCO,inactive
12,O=C(/C=C/c1ccc(O)cc1)c1ccc(O)cc1O,inactive
13,N.N.N.N.N.N.N.N.N.N.N.N.N.N.O.O.[Ru+4].[Ru+5].[Ru+5],7.08 µM (active)
14,C[N+]1(C)C2CC(OC(=O)[C@H](CO)c3ccccc3)CC1C1OC12 (some centres not stated),inactive
15,CN1[C@@H](CC(=O)c2ccccc2)CCC[C@H]1C[C@H](O)c1ccccc1,inactive
16,Cc1ccc(O)c(N=Nc2ccccc2)n1,inactive
17,O=C(O)Cc1ccc2c(c1)C(=O)c1ccccc1CO2,inactive
18,Fc1ccc(C(OCCCc2cnc[nH]2)c2ccc(F)cc2)cc1,inactive
19,O=C(/C=C/c1ccc(O)c(O)c1)OCCc1ccccc1,inactive
20,CC(C)OC(=O)c1cc(C(=O)OC(C)C)cc([N+](=O)[O-])c1,inactive
21,Cn1cc(C2=C(c3ccc(Cl)cc3Cl)C(=O)NC2=O)c2ccccc21,0.447 µM (active)
22,CCCCCCCC/C=C\CCCCCCCC(=O)NCCO,inactive
